Hits are enriched below; roughly 2.1% of the tested compounds scored in any of these assays.
aSyn rescue – qHTS of alpha-syn Inhibitors. Yeast expressing alpha-synuclein, growth rescue, BacTiter-Glo, 24 h. Potency, µM (doses to about 46.1 µM), for inactives: at the top dose growth rescue (activation), hits mostly activators. actives 0.14% (n = 370,000). AID 652106, 2013; further: % of control where 0% means no effect; nearly all actives have a fitted effect of over 65% in size
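Rescue of yeast growth: cells expressing toxic alpha-synuclein, induced in galactose at OD600 0.02, incubated with compound 24 h at 30 C. ATP luminescence quantified growth; inhibitors of toxicity appear as activators.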
Abeta yeast res – qHTS for compounds that reverse cellular toxicity of Amyloid beta (A-beta) peptide in yeast: Primary Screen; actives 0.063% (n = 410,000); Potency, µM (series often up to 46.1 µM), actives largely listed as activators; yeast expressing A-beta42, growth rescue, OD600, 48 h; response scale: 0% DMSO, 100% iron-clioquinol control; further: nearly all actives have a fitted effect of over 55% in size
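Growth rescue measured by 600 nm absorbance after 48 h yeast culture at 30 C with compound. Values normalized between DMSO and an equimolar ferric chloride plus clioquinol control.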
FUS yeast rescue – qHTS for Suppressors of FUS Proteinopathy: Primary screen using FUS-linked yeast assay | S. cerevisiae FUS-expressing, growth rescue, OD600, 24 h | Potency, µM (titrated, usually from 76.6 µM), usual class: activators | actives 0.24% (n = 390,000) | AID 1347120, 2019;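 further: plate controls were DMSO vehicle for no effect and reference control for full effect; nearly all actives have a fitted effect of over 55% in size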
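Galactose (2%) drives FUS expression in yeast precultured in raffinose; seeding density OD 0.005. Test compounds incubated 24hr at 30C and 99% humidity before absorbance at 600 nm was measured.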
TDP-43 yeast inh – qHTS of TDP-43 Inhibitors | actives 1.8% (n = 410,000) | Potency, µM (doses to about 46.1 µM), inactives show at the top dose growth rescue (activation), usual class: activators | TDP-43 expressing yeast growth rescue, BacTiter-Glo, 24 h | AID 652104, 2013; further: % of control where 0% means no effect; nearly all actives have a fitted effect of over 50% in size
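Yeast expressing TDP-43 (pregrown in raffinose, seeded at OD600=0.02 in galactose medium) exposed to compounds 24 hr at 30 deg C. Growth read by BacTiter-Glo luminescence; rescue of toxicity appears as increased signal.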
PTAP TSG101 blk – qHTS Assay for Iinhibitors of HIV-1 Budding by Blocking the Interaction of PTAP/TSG101; Tumor susceptibility gene 101 protein (Homo sapiens), Q99816; Fluorescence polarization, FITC-PTAP peptide / Tsg101 binding; Potency, µM (highest dose often 115 µM), for the others: top-dose activity change, negative = inhibition, actives largely listed as inhibitors; 340,000 tested, under 10 active; AID 493005, 2010; active means well fitted inhibition curve with a large enough effect in the main read-out, with a control signal flat, not every such curve was filed as active; inconclusive means small, poorly fitted or top-dose-only effect, or effect the other way, or a change in a side signal; inactive means no such curve, though single readings can be large or run the other way; further: % of control where 0% means no effect
Target sequence (Q99816 whole entry, looked up): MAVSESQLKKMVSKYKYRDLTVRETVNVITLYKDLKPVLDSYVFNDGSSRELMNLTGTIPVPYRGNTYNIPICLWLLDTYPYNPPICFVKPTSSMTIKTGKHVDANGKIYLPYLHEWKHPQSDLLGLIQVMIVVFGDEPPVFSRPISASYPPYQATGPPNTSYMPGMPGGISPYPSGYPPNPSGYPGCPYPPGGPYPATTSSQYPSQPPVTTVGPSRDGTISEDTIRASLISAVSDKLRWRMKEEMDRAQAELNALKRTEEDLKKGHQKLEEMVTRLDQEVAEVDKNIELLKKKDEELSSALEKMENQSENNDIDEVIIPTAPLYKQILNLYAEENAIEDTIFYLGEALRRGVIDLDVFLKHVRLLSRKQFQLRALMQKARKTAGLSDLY
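Steps: Tsg101 binding domain dispensed (10 uM final), compounds pinned in DMSO, FITC-labeled PTAP-motif peptide added (50 nM final); after 20 min binding at room temperature, polarization measured.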
Numbers without * were called inactive; i = inactive; ? = inconclusive; / = no result shown; [ ] = another dose, or the depositor's remark. Unless noted, the call rests on the fitted dose curve; in most records, active means well fitted curve in the direction sought with a large enough effect; inconclusive means small, poorly fitted or top-dose-only effect, or another doubt; inactive means no such curve, though single readings can be large; an effect the other way counts as inactive or inconclusive. Potency means the concentration at half of the fitted maximal effect.

SMILES	aSyn rescue	Abeta yeast res	FUS yeast rescue	TDP-43 yeast inh	PTAP TSG101 blk
O=C1c2ccccc2C(=O)N1SC1CCCCC1	-80%	i	i	-47%	-10%
Nc1ccc(Br)cc1C(=O)c1ccccc1	?	i	i	16µM*	-3%
CC1OC(O[C@H]2C[C@@H](O)[C@]3(CO)[C@H]4[C@H](O)C[C@]5(C)[C@@H](C6=CC(=O)OC6)CC[C@]5(O)[C@@H]4CC[C@]3(O)C2)C(O)C(O)C1O (stereo partly specified)	0%	/	/	/	/
Cc1ccc(-c2cc(C(F)F)n3ncc(C(=O)N4CCc5ccccc5C4)c3n2)cc1	-2%	i	i	16µM*	-2%
Cc1ccc(C(=O)Nc2c(C(=O)Nc3ccc(C)c(C)c3)sc3nc(C)cc(C)c23)cc1	/	i	i	?	/
Cc1ccc(OCC(=O)Nc2ccc(Cl)cc2C(=O)c2ccccc2)cc1C	/	i	i	10%	/
O=C(Nc1ccc(F)cc1F)c1cccn(Cc2ccccc2)c1=O	5%	i	i	1%[9.22 µM]	0%
CN1c2ccc([N+](=O)[O-])cc2CC2(C(=O)NC(=O)N(c3ccc(Br)cc3)C2=O)C1c1ccccc1 (stereo unspecified)	12%	i	18µM*	-9%	0%
ClCCN(CCCl)c1ccc(/C=C/c2sc3ccccc3[n+]2CCCCI)cc1	-26%	/	/	/	/
CCCCC[C@H]1CCCCC[C@H](O)C[C@@H](O)[C@H](O)/C=C/C(=O)O1	2%	i	i	26%	/
CCOC(=O)c1ccc(N2C(=O)CC(N3CCC(O)(c4ccc(Cl)cc4)CC3)C2=O)cc1 (stereo unspecified)	15%	i	i	5.6µM*	0%
C[C@H]1O[C@@H](O[C@H]2[C@@H](O)C[C@@H](O[C@H]3[C@@H](O)C[C@H](O[C@H]4CC[C@@]5(C)[C@H](CC[C@@H]6[C@@H]5CC[C@]5(C)[C@@H](C7=CC(=O)OC7)CC[C@]65O)C4)O[C@@H]3C)O[C@@H]2C)C[C@H](O)[C@@H]1O	2%	/	/	/	/
Cc1cccc(C)c1-n1nnnc1C(c1cccc2ccccc12)N1CCC(n2c(=O)[nH]c3ccccc32)CC1 (stereo unspecified)	-2%	i	i	22µM*	/
COC(=O)C1=C(c2ccc(-c3ccccc3)c(F)c2)C[C@@H]2CC[C@H]1N2C(=O)N1CCOCC1	-6%	i	?	20µM*	-3%
C=CCN(CC#CCO)Cc1ccc(OC)cc1OC	/	/	i	/	/
O=C1C=CC2C3C(=O)N(c4ccccc4)C(=O)C3C1N2Cc1ccccc1 (stereo unspecified)	8%	i	/	13µM*	-1%
C=C(C=O)CC1CC(O)[C@]2(C)OC3C[C@@H]4OC5C[C@]6(C)O[C@]7(C)CCC8OC9C[C@]%10(C)OC(/C(C)=C\CO)C(O)CC%10OC9CC(C)C8OC7CC6O[C@]5(C)C/C=C\C4OC3CC2O1 (stereo partly specified)	1%	i	?	18%	-3%
Cc1cc(O)c2c(c1)OC(C)(C)C1=C2CC(C)CC1 (stereo unspecified)	22%	i	i	13µM*	2%
Cc1ccc(Cl)cc1NC(=O)N(Cc1ccc2c(c1)OCO2)C1CCN(Cc2ccccc2)CC1	/	i	i	-5%	/
O=c1[nH]c2ccccc2n1C1CCN(C(c2ccccc2OC(F)(F)F)c2nnnn2Cc2ccccc2)CC1 (stereo unspecified)	2%	i	20µM*	25%	/
C[C@H](CO)N1C[C@H](C)[C@H](CN(C)C(=O)Cc2ccncc2)Oc2ncc(Br)cc2C1=O	2%	i	i	4%	/
Cc1ccc2nc(-c3ccncc3)cc(C(=O)N3CCC4(CC3)OCCO4)c2c1	0%	i	i	1%	-4%
O=C(Nc1ccc(OC(=O)N2CCCC2)cc1)N1CCOCC1	3%	i	i	-11%	-10%
CC1(C)C(C(=O)N2CCN(c3ccc(Cl)cc3)CC2)C1(C)C	11%	i	i	?	-3%
CC(C)OC(=O)C1C2c3ccccc3C(c3ccccc32)C1C(=O)O (stereo unspecified)	0%	i	i	?	-4%
SMILES	aSyn rescue	Abeta yeast res	FUS yeast rescue	TDP-43 yeast inh	PTAP TSG101 blk
CCOc1ccc(N2C(=O)/C(=C/c3ccc(C)o3)C(=O)NC2=S)cc1	-1%	i	i	-16%	-1%
CC12CC(=O)C3C(CCC4CC=CCC43C)C1CCC2=O (stereo unspecified)	9%	i	/	10µM*	-2%
Cc1ccc(F)cc1NC(=O)c1ccc(Cn2nc(N3CCN(c4ccccc4)CC3)ccc2=O)o1	/	i	?	25µM*	/
Cc1ccc(-n2c(=S)[nH]c3ccccc3c2=O)cc1F	?	i	i	?	/
O=C1CC(=O)N(c2ccccc2)C(=O)N1c1ccccc1	-1%	i	i	-22%	-6%
COc1ccc(N2C(=O)/C(=C/c3ccc(C)o3)C(=O)NC2=S)cc1	5%	i	i	7.1µM*	-1%
Cc1ccc(NC(=O)CCSc2nnc(Cc3ccccc3)o2)cc1	5%	i	/	18µM*	-1%
Cn1c(O)c(C2=NNC(c3ccc(Cl)cc3)C2)c(=O)n(C)c1=O (stereo unspecified)	-12%	14µM*	i	?	-2%
O=C(Nc1ccc2c(c1)OCCO2)c1cccn(Cc2cccc(F)c2)c1=O	/	i	i	35µM*	/
CC(C)CN(CC(C)C)C(=O)C1C2c3ccccc3C(c3ccccc32)C1C(=O)O (stereo unspecified)	-9%	i	i	11µM*	-3%
O=C1NC(=O)N(c2ccccc2)C(=O)/C1=C/C=C/c1ccco1	4%	i	i	7%	5%
O=c1c2ccccc2[nH]c(=S)n1-c1cccc(C(F)(F)F)c1	?	i	i	6.3µM*	/
O=C1C(Cl)=C(N2CCCCCC2)C(=O)N1c1ccccc1	2%	i	i	11µM*	-7%
Cc1ccc(NC(=O)COc2ccc(-c3nn(C)c(=O)c4ccccc34)cc2)cc1	/	i	i	?	/
Nc1ccc(Cl)cc1C(=O)c1ccccc1	6%	i	i	-2%[0.397 µM]	-6%
Cc1ccccc1-n1nc(C)c2c1NC(=O)CSC2c1ccc(N(C)C)cc1 (stereo unspecified)	/	i	?	0%	/
O=C(CN1CCN(C(=O)CNC(=O)c2ccc(-c3ccccc3)cc2)CC1)Nc1ccccc1Cl	7%	i	i	?	/

Source: PubChem BioAssay
